In PubChem BioAssay (NCATS):
Inconclusive results are not listed. A call without a number means that no potency is given here. Activity calls are given as the source filed them. Calls follow the shape of the dose curve; as a rule, active = well fitted inhibition curve with a large enough effect; inconclusive = small, poorly fitted or top-dose-only effect, or effect the other way; inactive = flat fitted curve, though single readings scatter.
Potency is read from the fitted curve at half-maximal effect.

The molecules below were run against ATPase family AAA domain-containing protein 5 (Homo sapiens) (UniProt Q96QE3) (assay: Validation screen for small molecules that inhibit ELG1-dependent DNA repair in human embryonic kidney (HEK293T) cells expressing luciferase-tagged ELG1 (AID 493107; also: nearly all actives have a fitted effect of over 70% in size)). Details: HEK293T ELG1-luciferase level, luminescence, 5-fluorouridine co-treatment, 16 h; series mostly up to 46.1 µM.
Sequence of ATPase family AAA domain-containing protein 5 (Homo sapiens) (Q96QE3 whole entry, looked up, the tested form may be a part): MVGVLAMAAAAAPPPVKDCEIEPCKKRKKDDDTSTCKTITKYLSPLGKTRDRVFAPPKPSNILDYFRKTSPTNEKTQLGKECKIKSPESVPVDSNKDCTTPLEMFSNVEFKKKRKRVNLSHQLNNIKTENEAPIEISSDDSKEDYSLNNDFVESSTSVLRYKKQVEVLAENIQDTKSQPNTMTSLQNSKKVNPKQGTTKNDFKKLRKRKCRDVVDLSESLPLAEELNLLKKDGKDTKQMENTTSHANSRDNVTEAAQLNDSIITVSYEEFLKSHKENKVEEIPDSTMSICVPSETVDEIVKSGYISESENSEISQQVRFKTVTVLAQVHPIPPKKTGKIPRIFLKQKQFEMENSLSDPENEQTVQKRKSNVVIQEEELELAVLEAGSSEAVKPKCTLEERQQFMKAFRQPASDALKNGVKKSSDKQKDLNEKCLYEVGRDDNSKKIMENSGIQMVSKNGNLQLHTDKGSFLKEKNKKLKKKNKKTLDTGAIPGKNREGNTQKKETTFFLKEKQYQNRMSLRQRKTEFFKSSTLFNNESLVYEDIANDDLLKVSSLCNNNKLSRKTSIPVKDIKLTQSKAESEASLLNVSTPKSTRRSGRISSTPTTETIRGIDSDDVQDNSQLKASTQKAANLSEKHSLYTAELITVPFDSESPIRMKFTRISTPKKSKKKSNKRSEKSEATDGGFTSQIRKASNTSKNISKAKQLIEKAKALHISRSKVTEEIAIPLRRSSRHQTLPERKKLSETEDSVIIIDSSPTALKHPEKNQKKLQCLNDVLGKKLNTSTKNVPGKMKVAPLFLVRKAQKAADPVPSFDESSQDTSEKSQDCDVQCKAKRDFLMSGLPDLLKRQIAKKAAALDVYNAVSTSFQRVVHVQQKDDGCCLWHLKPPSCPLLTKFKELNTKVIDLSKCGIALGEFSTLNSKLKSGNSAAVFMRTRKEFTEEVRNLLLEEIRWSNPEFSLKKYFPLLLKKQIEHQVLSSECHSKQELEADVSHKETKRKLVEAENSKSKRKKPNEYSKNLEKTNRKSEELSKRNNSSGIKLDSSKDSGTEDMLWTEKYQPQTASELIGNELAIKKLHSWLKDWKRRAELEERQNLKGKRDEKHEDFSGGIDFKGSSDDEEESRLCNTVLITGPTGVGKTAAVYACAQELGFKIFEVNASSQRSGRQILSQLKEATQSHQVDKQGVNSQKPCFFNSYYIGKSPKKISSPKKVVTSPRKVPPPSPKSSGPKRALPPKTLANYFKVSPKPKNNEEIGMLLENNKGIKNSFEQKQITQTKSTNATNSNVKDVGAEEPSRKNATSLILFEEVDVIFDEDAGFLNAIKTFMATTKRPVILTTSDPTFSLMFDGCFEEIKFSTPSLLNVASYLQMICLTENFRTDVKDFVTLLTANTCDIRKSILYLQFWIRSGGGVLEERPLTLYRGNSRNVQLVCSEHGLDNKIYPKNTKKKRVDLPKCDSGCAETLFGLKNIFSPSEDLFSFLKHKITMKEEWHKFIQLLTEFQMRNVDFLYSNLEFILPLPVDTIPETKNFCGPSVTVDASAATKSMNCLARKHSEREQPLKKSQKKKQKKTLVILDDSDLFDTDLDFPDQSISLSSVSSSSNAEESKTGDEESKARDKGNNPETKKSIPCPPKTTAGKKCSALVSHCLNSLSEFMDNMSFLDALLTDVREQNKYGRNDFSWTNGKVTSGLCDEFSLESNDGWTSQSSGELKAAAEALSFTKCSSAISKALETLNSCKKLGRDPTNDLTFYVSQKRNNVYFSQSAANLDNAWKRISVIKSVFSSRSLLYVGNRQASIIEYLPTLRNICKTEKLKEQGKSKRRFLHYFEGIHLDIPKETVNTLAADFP
From the text: NIH Molecular Libraries Probe Production Network [MLPCN]
NIH Chemical Genomics Center [NCGC]
Assay Provider: Kyungjae Myung, NHGRI, NIH
Keywords: MLPCN, qHTS, NCGC, genotoxicity, cancer
Cancer cells divide rapidly compared to normal cells in the body. During cell division, cancer cells need to duplicate their genome by DNA replication. The failure of genome duplication leads to cancer cells' death. Therefore, inhibitors of DNA replication could specifically kill cancer cells. Based on this concept, many chemotherapeutic agents were developed and have been used to treat cancer patients. However, there are a limited number of agents available in the clinical setting, and some of those that do exist have low efficacy and severe side effects. Therefore, if we can find the compounds that effectively block DNA replication either by directly damaging DNA or by inhibiting other cellular mechanisms, the options for cancer treatment will be broadened. With this in mind, we developed a quantitative high-throughput ELG1-luciferase reporter gene assay. Small molecules that specifically block ELG1 function in response to DNA damage can be identified by monitoring the suppression of luciferase activity. Since ELG1 defines a pathway for repairing DNA damage, agents blocking ELG1 function can be used to sensitize cancer cells to chemotherapeutic agents whose mechanism of action involves the induction of DNA damage.
For genotoxicity screening, 2,000 cells in 4 uL/well were dispensed into white, solid-bottom 1536-well plates using a solenoid-based dispenser. Following transfer of 1 uL 5-Fluorouridine and 23 nL compound or DMSO vehicle by a pin tool, the plates were incubated 16 hr at 37 °C and 5% CO2. 5 ul ONE-Glo (Promega) was then added to each plate and following a 30 min incubation at room temperature, luciferase activity was quantified on a ViewLux CCD-based plate reader.
With `CCC(NC(C)C)C(O)c1ccc(O)c(O)c1` (configuration not stated) the Potency was “inactive”.
With `COc1cc(NS(C)(=O)=O)ccc1Nc1c2ccccc2nc2ccccc12` the Potency was 14.6 µM (active).
In the case of `CC[C@H](C)C(=O)O[C@H]1CCC=C2C=C[C@H](C)[C@H](CC[C@@H]3C[C@@H](O)CC(=O)O3)[C@H]21`, the Potency is reported as “inactive”.
In the case of `C[C@]12CC[C@@H]3c4ccc(O)cc4CC[C@H]3[C@@H]1CC[C@@H]2O`, the Potency is reported as “inactive”.
With `CNCCC(Oc1ccccc1C)c1ccccc1` (configuration not stated) the Potency was “inactive”.
With `C[C@@H]1C(=O)NC2=Nc3cccc(Cl)c3CN21` the Potency was “inactive”.
In the case of `Nc1cc(Cl)c(NC2=NCCN2)c(Cl)c1`, the Potency is reported as “inactive”.
`COC(=O)[C@H]1[C@H]2C[C@H]3c4[nH]c5ccccc5c4CCN3C[C@H]2CC[C@@H]1O` was tested, and the Potency was “inactive”.
`CCCC1O[C@@H]2C[C@H]3[C@@H]4CCC5=CC(=O)C=C[C@]5(C)[C@H]4[C@@H](O)C[C@]3(C)[C@]2(C(=O)CO)O1` (some centres not stated) was tested, and the Potency was “inactive”.
For `CN1C2CCC1CC(OC(=O)c1c[nH]c3ccccc13)C2` (configuration not stated), the Potency was “inactive”.
In the case of `C[N+]1(CCCCC[N+]2(C)CCCC2)CCCC1`, the Potency is reported as “inactive”.
`CC(C)COC(=O)OCN1C(=O)CN(CCN2CC(=O)N(COC(=O)OCC(C)C)C(=O)C2)CC1=O` was tested, and the Potency was “inactive”.
`CCCn1c(=O)[nH]c(=O)c2[nH]cnc21` was tested, and the Potency was “inactive”.
In the case of `CC(=O)O[C@H]1C[C@@H]2CC[C@@H]3[C@H](CC[C@@]4(C)[C@H]3C[C@H]([N+]3(C)CCCCC3)[C@@H]4OC(C)=O)[C@@]2(C)C[C@@H]1[N+]1(C)CCCCC1`, the Potency is reported as “inactive”.
`N[C@H](CO)C(=O)O` was tested, and the Potency was “inactive”.
For `CC1(C)CCC(NC(=O)[C@@H](N)CCC(=O)O)CC1`, the Potency was “inactive”.
In the case of `O=C(O)c1cc2cc(Cc3cccnc3)ccc2o1`, the Potency is reported as “inactive”.
